Here are results for 38 sequences from the OligoGym collection.
Note: reference of the scale not given here.

The target of one experiment is SLC13A5. As to the kind of experiment: pooled miR-30 sensor sort-seq; sequence = guide strand. The following applies: shRNA.
TACTGGACACACACCTGCCTGG gave a sensor-assay potency score (higher = more potent) of -0.809.
TTTCTTGCTCTCTAGCCCGCAG displayed a sensor-assay potency score (higher = more potent) of -0.697.
On the same count and under the same terms, to TTTTTCTTGCTCTCTAGCCCGC belongs -0.694.
TATGACTCCTGTTTTCACCATG returned a sensor-assay potency score (higher = more potent) of -1.13.

A further experiment has as its target SLC16A5. Described as above. The following applies: shRNA.
As for TTCTGCAGGGCGTAGAAGCTGC, the sensor-assay potency score (higher = more potent) was -0.98.
Take TTGCTTGGCCTGCAGTACCGCC: the sensor-assay potency score (higher = more potent) is -1.47.
Regarding TTGCTTCCCAGGACCGTCTTTG, the sensor-assay potency score (higher = more potent) is -0.623.
Turning to TTGGCCTGCAGTACCGCCTTTG, the sensor-assay potency score (higher = more potent) was -1.15.
TAGAAAACATAGCTAAAGTTGT returned a sensor-assay potency score (higher = more potent) of -0.585.
Same read-out and setting: to TAGCTAAAGTTGTTGGTGGCGT belongs -0.44; to TTGAGCAGGAGTGCCAGGCTGA, -0.145; to TTGCTGGCCTGGAACTCCCATT, -1.48.
As to TTCAGTGAAGAAGATGCCGATA, the sensor-assay potency score (higher = more potent) is -0.558.
Take TAACAAAGTAACCTCCTACTTT: the sensor-assay potency score (higher = more potent) was 0.00812.
On the same count and under the same terms, to ATGTACACGCAGTAGCCTGTGT belongs -0.541; to TTGCAGTTCAGTGAAGAAGATG, -1.64.

The target of another experiment is SLC17A2. The experiment is described as above. The following applies: shRNA.
Sequence ATGAACAGAAATCTGGACCTTT showed a sensor-assay potency score (higher = more potent) of 0.387.
With TTATGGGGACAGCTCGTCCAGG, the sensor-assay potency score (higher = more potent) is -1.25.
Still for that read-out and setting: to TTTTTTGCTCCAAATATCCCTG belongs -0.408; to AAATTGTACAGCTTGCAGCAGC, -0.887.
ATTAGATAGACCTTGCTGCTGA registered a sensor-assay potency score (higher = more potent) of 0.973.
Still for that read-out and setting: to TAAACTGACCTGTCCATGCCAT belongs -0.0582; to TATGTTAGGATGATGGTGCATA, -0.486; to TTTCGCACAGTGATCAATCTGA, 0.624.
Consider TCTGATGTTAACATGGAGCAGA, for which the sensor-assay potency score (higher = more potent) is -0.539.
Sequence TCATAAATCACTGTGAACCATA showed a sensor-assay potency score (higher = more potent) of -0.911.

The next experiment has as its target SLC17A8. Described as above. The following applies: shRNA.
TACGGTGCTATTGTTGACCATT gave a sensor-assay potency score (higher = more potent) of -0.977.
As to TTTACTTAGACTAACCACGTTG, the sensor-assay potency score (higher = more potent) was -0.016.
Sequence ATGAGGAACACATTCTGCCATT yielded a sensor-assay potency score (higher = more potent) of -1.42.
TAAATCTATAATTTTTTCCGTA showed a sensor-assay potency score (higher = more potent) of -0.398.
On to TTTCCATCAACATATACGGTGC, for which the sensor-assay potency score (higher = more potent) is -0.418.
Regarding TTTTCCATCAACATATACGGTG, the sensor-assay potency score (higher = more potent) is -0.405.
TATGAGGAACACATTCTGCCAT showed a sensor-assay potency score (higher = more potent) of 0.122.
In the case of TAAGACATCTTCTTTTTGGGAC, the sensor-assay potency score (higher = more potent) worked out at 0.433.
TTACTTAGACTAACCACGTTGG displayed a sensor-assay potency score (higher = more potent) of -0.0532.
Consider TTTCATTGTAGTATTTCTCTGT, for which the sensor-assay potency score (higher = more potent) was found to be 0.732.
Sequence TACAACGATTGTCATAACCATG yielded a sensor-assay potency score (higher = more potent) of -1.63.
On the same count and under the same terms, to TATATTATTGTGATTTCCCTGA belongs 0.059.
